# Only a selection was taken, and hits are over-represented in it overall.
# nsP2pro inh = inhibitors of chikungunya virus nsP2 protease; FRET peptide cleavage, nsP2pro, fluorescence 1 h; AID 1964107; 1.1% of 31,000 active; Potency, µM (series often up to 24.9 µM), for the others: at the highest dose activity change, negative = inhibition, actives largely listed as inhibitors; also: nearly all actives have a fitted effect of over 60% in size
#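 Enzyme 150 nM, substrate 2.5 uM (both final); Tris-HCl 10 mM pH 8.0 + 0.01% Tween 20; cpd up to 25 uM, 7 pts; 15 min preinc., 1 h RT; fluorescence ex 525/em 598.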
# CHIKV nsP2 cell = secondary cell-based test for CHIKV nsP2 protease inhibitors; Potency, µM (series often up to 51.1 µM), for the others: at the highest dose activity change, negative = inhibition, hits mostly inhibitors; shares compounds with nsP2pro inh; cell-based CHIKV nsP2 protease reporter assay; 10% of 450 active; also: nearly all actives have a fitted effect of over 70% in size
# NSP2 full ctr = inhibits full-length CHIKV NSP2 enzyme | 39% of 410 active | Potency, µM (series often up to 50.7 µM), inactives show at the highest dose activity change, negative = inhibition, usual class: inhibitors | shares compounds with nsP2pro inh | AID 1964101 | Full-length CHIKV NSP2 protease enzymatic counterscreen; also: nearly all actives have a fitted effect of over 65% in size
# Furin counterscr = selectivity counter-screen for CHIKV nsP2 protease inhibitors: human furin | shares compounds with nsP2pro inh | Recombinant human furin enzymatic counterscreen, fluorogenic substrate | Potency, µM (titrated, usually from 50.6 µM), for the others: at the top dose activity change, negative = inhibition, actives largely listed as inhibitors | 6% of 410 active | AID 1964102
# nsP2 NS23 pep = blocks CHIKV nsP2 protease cleavage of endogenous NS2/3 peptide; shares compounds with nsP2pro inh; Purified CHIKV nsP2 protease, endogenous NS2/3 peptide cleavage; Potency, µM (highest dose often 51 µM), for inactives: at the highest dose activity change, negative = inhibition, most hits filed as inhibitors; 34% of 410 active; also: nearly all actives have a fitted effect of over 55% in size
# Papain cs = papain protease inhibition, counterscreen for nsP2pro inhibitors; shares compounds with nsP2pro inh; purified papain protease activity, enzymatic inhibition; Potency, µM (highest dose often 51 µM), without a hit: at the top dose activity change, negative = inhibition, usual class: inhibitors; 5% of 410 active
# Target sequence (P00784 whole entry, looked up): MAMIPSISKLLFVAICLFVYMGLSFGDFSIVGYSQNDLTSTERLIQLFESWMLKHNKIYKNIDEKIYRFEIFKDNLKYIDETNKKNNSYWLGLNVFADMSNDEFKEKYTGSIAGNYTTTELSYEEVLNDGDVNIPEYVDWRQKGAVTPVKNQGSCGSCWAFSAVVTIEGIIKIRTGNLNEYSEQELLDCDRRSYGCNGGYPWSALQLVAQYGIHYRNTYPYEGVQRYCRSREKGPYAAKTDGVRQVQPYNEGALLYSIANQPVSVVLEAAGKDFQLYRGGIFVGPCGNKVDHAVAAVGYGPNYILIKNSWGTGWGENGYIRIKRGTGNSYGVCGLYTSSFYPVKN
# nsP2pro conf qHTS = CHIKV nsP2 protease inhibition, confirmatory qHTS. shares compounds with nsP2pro inh. CHIKV nsP2 protease enzymatic activity, qHTS. Potency, µM (highest dose often 25.5 µM), without a hit: at the top dose activity change, negative = inhibition, actives largely listed as inhibitors. 43% of 410 active; also: nearly all actives have a fitted effect of over 75% in size
# HCV NS3 counter = HCV NS3/4A protease inhibition, counterscreen | Potency, µM (doses to about 50.9 µM), actives largely listed as inhibitors | HCV NS3/4A protease biochemical counterscreen | 20% of 410 active | shares compounds with nsP2pro inh; also: nearly all actives have a fitted effect of over 55% in size
# * hit, by the source's call; i = inactive; ? = inconclusive; [ ] = remark or other dose. Calls follow the shape of the full dose curve. % is scaled to controls: 0 for no effect and ±100 for the full control effect; potency is read from the fitted curve at half-maximal effect.
SMILES,nsP2pro inh,others
CN(C)Cc1nnc(C2CC(NC(=O)c3cc(-c4ccsc4)n[nH]3)C2)n1C (stereo not drawn),-1%,
CCCCc1nn2c(=O)cc(CN(CC)c3ccccc3)nc2s1,-27%,
O=C(CCc1nc2ccccc2s1)NC1CCc2n[nH]c(=O)n2CC1 (stereo not drawn),1%,
CCOC(=O)OC(C)OC(=O)[C@@H]1N2C(=O)[C@@H](NC(=O)[C@H](N)c3ccccc3)[C@H]2SC1(C)C (stereo partly drawn),1%,
COc1ccc(CNS(=O)(=O)c2cc(-c3[nH]ncc3C(=O)N3CCCC3)oc2C)cc1,7.1µM*,CHIKV nsP2 cell=6%;NSP2 full ctr=?;Furin counterscr=-7%;nsP2 NS23 pep=-4%;Papain cs=-6%;nsP2pro conf qHTS=-8%;HCV NS3 counter=?
O=C(c1ccoc1)N1CCC(Nc2cccn3ncnc23)CC1,-4%,
COC(=O)CSc1nc2sc3c(c2c(=O)n1-c1ccccc1)C(C)CCC3 (stereo not drawn),-21%,
O=C1Nc2ccccc2/C1=C/c1cc(O)ccc1O,7.9µM*,CHIKV nsP2 cell=?;NSP2 full ctr=?;Furin counterscr=?;nsP2 NS23 pep=23µM*;Papain cs=-11%;nsP2pro conf qHTS=8µM*;HCV NS3 counter=10µM*
Cc1cccc(-c2nc3c4ccccc4n(CC(=O)Nc4cc(F)ccc4F)c(=O)n3n2)c1,-14%,
CSCC1OC(n2cnc3c(=O)[nH]cnc32)C(O)C1O (stereo not drawn),3%,
Cc1ccc(NC(=O)Cn2c(=O)n(CCC(=O)NCc3ccc4c(c3)OCO4)c(=O)c3sccc32)c(C)c1,-21%,
CC12CCC(CC1=O)C2(C)C (stereo not drawn),-11%,
CN1CCN(c2cccc(Nc3nn4c(=O)c5ccc(F)cc5nc4s3)c2)CC1,i,
C=CCc1ccc(O[C@@H]2O[C@H](CO[C@@H]3O[C@@H](C)[C@H](O)[C@@H](O)[C@H]3O)[C@@H](O)[C@H](O)[C@H]2O)cc1,15%[10 µM],
Cc1ccc(CNC(=O)Cn2c(N3CCCCC3)nc(C)c(C)c2=O)cc1,2%,
OCc1ccc(-c2ccc(-c3ccc(CO)s3)o2)s1,2.2µM*,CHIKV nsP2 cell=-4%[17.6 µM];NSP2 full ctr=4µM*;Furin counterscr=?;nsP2 NS23 pep=?;Papain cs=i;nsP2pro conf qHTS=3.1µM*;HCV NS3 counter=i
Cc1cc(-c2ccc(/C=C3\SC(=Nc4ccc(Cl)c(C(=O)O)c4)NC3=O)o2)c([N+](=O)[O-])cc1C,-23%,
Fc1ccc(Nc2nc(-c3ccnc(N4CCCCC4)c3)nc3ccccc23)cc1F,-2%,
C[C@H](N)[C@H](O)c1ccc(O)c(O)c1,?,CHIKV nsP2 cell=-65%;NSP2 full ctr=?;Furin counterscr=-10%[17.3 µM];nsP2 NS23 pep=9µM*;Papain cs=-9%[17.2 µM];nsP2pro conf qHTS=?;HCV NS3 counter=0.052µM*
CC(=O)Nc1ccc(Nc2ncnc3sc4c(c23)CCCC4)cc1,-15%,
CCCOc1ccc2nc(NC(=O)OC)sc2c1,-11%,
N#Cc1ccc(C(=O)NCC(=O)OC(C(=O)Nc2cc(C(F)(F)F)ccc2Cl)c2ccccc2)cc1 (stereo not drawn),-3%,
CC(=O)N(CC(=O)N(C)C)c1ccccc1,24%,
O=C1c2cccc(O)c2C(=O)c2c(O)cc(CO)cc21,?,CHIKV nsP2 cell=-9%;NSP2 full ctr=-1%;Furin counterscr=-6%;nsP2 NS23 pep=-13%;Papain cs=-13%;nsP2pro conf qHTS=10%;HCV NS3 counter=i
CCOc1ccc(OCC(=O)Nc2ccc(S(=O)(=O)Nc3cc(C)on3)cc2)cc1,0%,
SMILES,nsP2pro inh,others
Cc1ccc(C2(O)CCN(CCCC(=O)c3ccc(F)cc3)CC2)cc1,-10%,
CN(C)c1cccc(-c2nc(N3CCC(C(N)=O)CC3)ncc2F)c1,5%,
O=C(Nc1ccc2nc(SCC(=O)N3CCCC3)sc2c1)c1ccccc1F,-11%,
CC(=O)O[C@@H]1CC2C(C)(C)C(=O)C=C[C@]2(C)C2CC[C@@]3(C)[C@H](c4ccoc4)OC(=O)[C@H]4O[C@]43[C@@]21C (stereo partly drawn),?,CHIKV nsP2 cell=-15%[17.6 µM];NSP2 full ctr=?;Furin counterscr=-5%[17.3 µM];nsP2 NS23 pep=-27%[17.2 µM];Papain cs=?;nsP2pro conf qHTS=?;HCV NS3 counter=i
COc1ccc(C(C)NC(=O)c2noc(-c3ccc(F)cc3)n2)cc1OC (stereo not drawn),i,
COc1ccccc1NCc1cccn1-c1nnc(N2CCCCCC2)s1,-27%,
Clc1cc(Cl)c(OCC#CI)cc1Cl,4.4µM*,CHIKV nsP2 cell=?;NSP2 full ctr=7.1µM*;Furin counterscr=9µM*;nsP2 NS23 pep=5µM*;Papain cs=-18%[17.2 µM];nsP2pro conf qHTS=2.2µM*;HCV NS3 counter=i
Cc1cccc(CS(=O)(=O)c2ncc(Cl)c(C(=O)NCc3ccccc3)n2)c1,3.5µM*,CHIKV nsP2 cell=2.6µM*;NSP2 full ctr=9.2µM*;Furin counterscr=-6%;nsP2 NS23 pep=6.5µM*;Papain cs=-7%;nsP2pro conf qHTS=4.5µM*;HCV NS3 counter=?
C=C1C(=O)OC2/C=C(\COO)CC/C=C(\COC(C)=O)CC(OC(=O)C(C)CC)C12 (stereo not drawn),3%[10 µM],
O=c1ncn(Cc2ccccc2)c2ccc(-c3cccnc3)nc12,-3%[39.2 µM],
COc1cccc(C2=Nn3c(nnc3-c3ccccc3OC)SC2)c1,0%,
COc1c(Cl)cc(C(=O)Nc2cccc(-c3nc4ccccc4[nH]3)c2)cc1Cl,6%,
O=C(OCC#CCSc1nnc(-c2ccc3ccccc3c2)o1)c1ccc(F)c(F)c1,-3%,
C=C(C)C(=O)O[C@H]1[C@H]2C(=C)C(=O)O[C@@H]2C[C@@H](C)/C=C\C(=O)[C@](C)(O)[C@@H]1OC(C)=O,-14%[10 µM],
CCOC(=O)NNc1nncc2ccccc12,7%,
NNc1ccc(NC(=O)c2cccs2)cn1,i,
